Read-out in test [1]: UDP glucuronosyltransferase (UGT1A6), UGT1A6 (gene 54578)
As to the kind of experiment: LTEA_HepaRG_UGT1A6: Life Technologies and Expression Analysis (LTEA) Assay for UDP glucuronosyltransferase (UGT1A6) using HepaRG (AID 2283539; active = hit-call score of the fitted dose curve at least 0.9, where 1 is the maximum; inactive = score below 0.9). The settings on record: mRNA level, 48 h; actives raise or lower the signal. Summed up: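 Endpoint is UGT1A6 transcript induction or loss in a human liver cell line, quantified by TaqMan qRT-PCR 48 h after dosing. Concentrations ran from 100 uM downward in half-log steps in 0.5% DMSO; activity was fitted in both directions versus vehicle.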

Read-out in test [2]: X-box binding protein 1 (XBP1), XBP1 (gene 7494)
As to the kind of experiment: LTEA_HepaRG_XBP1: Life Technologies and Expression Analysis (LTEA) Assay for X-box binding protein 1 (XBP1) using HepaRG (AID 2283540; active = hit-call score of the fitted dose curve at least 0.9, where 1 is the maximum; inactive = score below 0.9). The settings on record: mRNA level, 48 h; actives raise or lower the signal. The method in brief: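 Human HepaRG monolayers receive test chemical for 48 h across an eight-point half-log series starting at 100 uM. XBP1 mRNA gain or loss is scored against DMSO by qRT-PCR.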

A short description of test [3]: LTEA_HepaRG_LDH_cytotoxicity: Cytotoxicity Assessment in the Life Technologies and Expression Analysis (LTEA) Assay (AID 2283563).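 For AC50: LDH activity released into spent culture medium as a marker of cell death.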 Summed up:
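Human HepaRG hepatic cells are treated with test chemicals for 48 h at up to 100 uM in 0.5% DMSO. Cytotoxicity is scored from medium LDH against the vehicle control.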

The nature of test [4]: ATG_XTT_Cytotoxicity: Cytotoxicity Assessment in the Attagene TRANS-FACTORIAL HepG2 Assay (AID 2283584). Summed up: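 Transfect HepG2 with GAL4-UAS reporter units, dose compound, incubate 24 h, then measure viable cell number by XTT. Fit concentration response against DMSO baseline.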
Test [5] can be described thus: TOX21_p53_BLA_p2_viability: Viability Assessment in the Tox21 HCT-116 p53 Agonism Beta-lactamase Assay, Phase 2 (AID 2283591).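 Note: actives lower the ATP signal meaning cytotoxicity.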 The method in brief:
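HCT116 p53-bla cells, 4000/well, dosed after 5 h plating (217-fold dilution of DMSO stocks) and incubated 16 h at 37C. Viability taken as cellular ATP by CellTiter-Glo luminescence after 30 min RT; signal loss marks cytotoxicity.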

The target in test [6] is Cellular tumor antigen p53 (Homo sapiens) (UniProt P04637). Description: TOX21_p53_BLA_p2_ratio: Tox21 HCT-116 p53 Agonism Beta-lactamase Assay, Ratio, Phase 2 (AID 2283592). Summed up:
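An inducible beta-lactamase reporter in HCT116 cells signals p53 pathway activation. After 16 h chemical exposure at 37C, cells load CCF4-AM substrate for 2 h at room temperature; activity is the cleaved/uncleaved emission ratio relative to DMSO.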

Test [7] can be described thus: TOX21_p53_BLA_p3_viability: Viability Assessment in the Tox21 HCT-116 p53 Agonism Beta-lactamase Assay, Phase 3 (AID 2283593).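 Note: cells exposed to compound for 16 h before reading.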 The method in brief: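 HCT116 cells, 4000/well, dosed 5 h after plating by pin transfer (217-fold dilution from DMSO stock) and incubated 16 h at 37C, 5% CO2. Viability read as ATP luminescence with CellTiter-Glo after 30 min at room temperature.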

The target in test [8] is Cellular tumor antigen p53 (Homo sapiens) (UniProt P04637). Description: TOX21_p53_BLA_p3_ratio: Tox21 HCT-116 p53 Agonism Beta-lactamase Assay, Ratio, Phase 3 (AID 2283596). Summed up: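 HCT116 p53-bla cells (4000/well) given compound in DMSO (217-fold dilution) after 5 h, incubated 16 h at 37C. CCF4-AM substrate 2 h at room temperature; 460/530 nm emission ratio, gain fitted against DMSO.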

Test [9] is described as follows: TOX21_p53_BLA_p4_viability: Viability Assessment in the Tox21 HCT-116 p53 Agonism Beta-lactamase Assay, Phase 4 (AID 2283597).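 Note: hits lower the luminescence signal meaning cytotoxicity.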 Summed up:
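Compound exposure of HCT116 cells lasts 16 h at 37C, 5% CO2, with DMSO stocks diluted 217-fold. Cellular ATP is then quantified by CellTiter-Glo luminescence after 30 min at room temperature.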

The target of test [10] is Cellular tumor antigen p53 (Homo sapiens) (UniProt P04637). As to the kind of experiment: TOX21_p53_BLA_p5_ratio: Tox21 HCT-116 p53 Agonism Beta-lactamase Assay, Ratio, Phase 5 (AID 2283599). Summed up: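 HCT-116 p53-bla cells (4000/well) plated 5 h, dosed with compound (217-fold DMSO dilution) for 16 h at 37 C; CCF4-AM substrate 2 h at room temperature. Activity is the 460/530 nm emission ratio (405 nm excitation), fitted in gain-of-signal direction versus DMSO.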

Test [11] is described as follows: TOX21_p53_BLA_p5_viability: Viability Assessment in the Tox21 HCT-116 p53 Agonism Beta-lactamase Assay, Phase 5 (AID 2283600). Summed up: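 Counter-readout for cytotoxicity: ATP-dependent luminescence from CellTiter-Glo, read in the beta-lactamase wells after 30 min at RT, following a 16 h compound exposure at 37C.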
Test [12] concerns the target Cellular tumor antigen p53 (Homo sapiens) (UniProt P04637). Description: TOX21_p53_BLA_p4_ratio: Tox21 HCT-116 p53 Agonism Beta-lactamase Assay, Ratio, Phase 4 (AID 2283601). The method in brief:
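HCT-116 p53 beta-lactamase reporter cells (4000/well) preincubated 5 h, then compound (217-fold dilution of DMSO stock) for 16 h at 37C. CCF4-AM substrate added 2 h at room temperature; 460/530 nm emission ratio fitted upward versus DMSO.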

A short description of test [13]: Tanguay_ZF_120hpf_MORT_legacy: (Legacy) Oregon State University Tanguay Lab 120 Hour Post-fertilization zebrafish Assay for Mortality (AID 2283633).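 For AC50: fitted as increase in binary mortality versus DMSO negative control.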 Summed up: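 Mortality endpoint from a multiplexed whole-embryo zebrafish screen. Dechorionated wild-type embryos received compound at 6 hpf and remained under static exposure at 28C until 120 hpf, with death noted as a present/absent call.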

Test [14] in a line: Tanguay_ZF_120hpf_YSE_legacy: (Legacy) Oregon State University Tanguay Lab 120 Hour Post-fertilization zebrafish Assay for Yolk Sac Edema (AID 2283634). The method in brief:
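Readout: presence or absence of yolk sac edema at 120 hpf, fitted upward against DMSO controls. Exposure ran statically from 6 hpf in dechorionated embryos kept at 28C.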

A short description of test [15]: Tanguay_ZF_120hpf_AXIS_legacy: (Legacy) Oregon State University Tanguay Lab 120 Hour Post-fertilization zebrafish Assay for Body Axis Malformation (AID 2283635).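 For AC50: potency for an increased fraction of larvae scored with body axis malformation.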 Summed up: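 Static 6–120 hpf chemical exposure of dechorionated wild-type 5D zebrafish, one per well at 28C; morphology endpoint scored binary at 120 hpf relative to DMSO control.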
The nature of test [16]: Tanguay_ZF_120hpf_EYE_legacy: (Legacy) Oregon State University Tanguay Lab 120 Hour Post-fertilization zebrafish Assay for Eye Malformation (AID 2283636).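 Note: binary presence or absence of eye malformation scored by brightfield in 120 hpf larvae.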 Summed up: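 Dechorionated Tropical 5D zebrafish embryos, one per well from 6 hpf, static exposure to 120 hpf at 28C, 0.64% DMSO. Eye malformation scored present/absent by brightfield; dead embryos not scored.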
Test [17] can be described thus: Tanguay_ZF_120hpf_SNOU_legacy: (Legacy) Oregon State University Tanguay Lab 120 Hour Post-fertilization zebrafish Assay for Snout Malformation (AID 2283637). The method in brief:
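Dechorionated tropical 5D wild-type zebrafish embryos exposed statically from 6 to 120 hpf at 28C, one per well, in 0.64% DMSO. Snout malformation scored as present/absent by brightfield at 120 hpf; dead embryos not scored.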

The nature of test [18]: Tanguay_ZF_120hpf_JAW_legacy: (Legacy) Oregon State University Tanguay Lab 120 Hour Post-fertilization zebrafish Assay for Jaw Malformation (AID 2283638).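 For AC50: active means more embryos with jaw malformation than DMSO controls.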 Summed up: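 Static waterborne exposure of dechorionated wild-type (Tropical 5D) zebrafish from 6 to 120 hpf at 28C, 0.64% DMSO vehicle; 5uM trimethyltin chloride served as positive control. Jaw morphology recorded as binary at 120 hpf.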

The nature of test [19]: Tanguay_ZF_120hpf_PE_legacy: (Legacy) Oregon State University Tanguay Lab 120 Hour Post-fertilization zebrafish Assay for Pericardial Edema (AID 2283640). The method in brief:
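Read-out is the presence or absence of pericardial edema at 120 hpf under brightfield, with gain of signal fitted against DMSO controls. Larvae (5D wild-type) were statically exposed at 28C with 0.64% final DMSO.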

The nature of test [20]: Tanguay_ZF_120hpf_OTIC_legacy: (Legacy) Oregon State University Tanguay Lab 120 Hour Post-fertilization zebrafish Assay for Otic Vesicle Malformation (AID 2283639). The method in brief:
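Tropical 5D wild-type zebrafish embryos were exposed statically in sealed, foil-covered plates at 28C until 120 hpf, with 0.64% (vol/vol) DMSO final. Otic vesicle malformation was scored present/absent by brightfield microscopy, with DMSO as baseline.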

The structures appear in SMILES notation. Records with an inconclusive call do not appear. Some compounds were tested as several samples or in several runs, with calls that do not always agree. Calls of active or inactive are those of the source. Rule for the calls, unless noted: active = hit-call score of the fitted dose curve at least 0.9, where 1 is the maximum; inconclusive = response in the unintended direction; inactive = score below 0.9.

Cellular tumor antigen p53 (Homo sapiens), sequence (P04637 whole entry, looked up): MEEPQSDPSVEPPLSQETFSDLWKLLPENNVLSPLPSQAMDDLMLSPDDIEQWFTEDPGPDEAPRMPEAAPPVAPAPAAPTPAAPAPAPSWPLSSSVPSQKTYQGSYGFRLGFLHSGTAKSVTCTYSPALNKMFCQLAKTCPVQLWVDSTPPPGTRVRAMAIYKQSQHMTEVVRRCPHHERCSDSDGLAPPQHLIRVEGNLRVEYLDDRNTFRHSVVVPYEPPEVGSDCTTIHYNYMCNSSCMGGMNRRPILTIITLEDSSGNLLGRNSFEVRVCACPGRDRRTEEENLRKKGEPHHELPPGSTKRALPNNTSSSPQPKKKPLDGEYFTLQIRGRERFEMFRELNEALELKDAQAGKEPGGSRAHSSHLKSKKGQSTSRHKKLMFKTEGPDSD

Consider `N[C@@H](Cc1cc(I)c(Oc2ccc(O)c(I)c2)c(I)c1)C(=O)O`, for which the AC50 in test [1] was 40 µM (active); in test [6] it was 33.6 µM (active); in test [10], 36.8 µM (active); in [12] it was 34.8 µM (active); in [13], 0.233 µM (active); in [15], 0.000818 µM (active). In addition, the AC50 is 0.00251 µM (active) in [16], 0.00111 µM (active) in test [17] and 0.00171 µM (active) in test [18]. The molecule was called inactive in [2], in test [3], in test [4], in test [5], in test [6] and in test [7]. In addition, the result in [8], in test [9], in test [10], in test [11], in test [12] and in test [14] was inactive. For the same molecule, the outcome in test [19] was inactive.

As for `CCCCC(CC)CN1C(=O)C2C3C=CC(C3)C2C1=O` (centres undefined), the molecule was called inactive in test [1], in [2], in [3], in test [4], in [5] and in test [6]. The result in test [10], in test [11], in test [12], in [13], in [14] and in test [15] was inactive. For the same molecule, the result in test [16], in test [17], in [18], in [20] and in [19] was inactive. The AC50 in test [9] is 73.3 µM (active).

Turning to `CC1(C)C(C=C(Cl)Cl)C1C(=O)OCc1cccc(Oc2ccccc2)c1` (centres undefined), the molecule was classed as inactive in test [1], in test [2], in test [3], in [4], in test [5] and in [6]. Moreover, the molecule was classed as inactive in [7], in test [8], in test [9], in test [11], in test [12] and in test [13]. For the same molecule, the molecule was called inactive in [14], in test [15], in [16], in test [17], in [18] and in test [20]. Also, the call in test [19] was inactive.

On to `CC(=O)S[C@@H]1CC2=CC(=O)CC[C@]2(C)[C@H]2CC[C@@]3(C)[C@@H](CC[C@@]34CCC(=O)O4)[C@H]12`, for which the AC50 in [1] was 50 µM (active); in test [2] it was 50 µM (active); in test [3], 79.1 µM (active); in test [6], 15.8 µM (active). The molecule was called inactive in test [4], in test [6], in [7], in [8], in test [9] and in test [10]. For the same molecule, the call in test [11], in test [12], in [13], in [14], in test [15] and in test [16] was inactive. The molecule was classed as inactive in [17], in test [18] and in [20].

Regarding `O=C(O)c1ccccc1`, the outcome in test [1], in test [2], in test [3], in [4], in [5] and in test [6] was inactive. For the same molecule, the outcome in test [7], in test [8], in [9], in [10], in test [11] and in test [12] was inactive. Moreover, the molecule was classed as inactive in [13], in [14], in test [15], in test [16], in [17] and in [18]. Moreover, the outcome in test [20] and in test [19] was inactive.

Take `c1ccc2[nH]c(-c3cscn3)nc2c1`: the result in [1], in [2], in [3], in [4], in test [13] and in test [14] was inactive. Further, the molecule was classed as inactive in test [15], in [16], in test [17], in test [18] and in [20].

The values are drawn from PubChem BioAssay (EPA / NIEHS).
